COUP-TFII inh – NR2F2 transcriptional activity inhibitors, primary screen, cell-based, luciferase reporter, HEK293T, luminescence; HEK293T NGFI-A luciferase reporter; inhibition, % at 8.6 µM; actives 0.7% (n = 370,000); AID 686940, 2013;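 active means inhibition above a per-plate cutoff, mean inhibition of test wells between control levels plus 3 SD, cut at about 38% in these data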;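 further: cells cotransfected with COUP-TFII expression vector driving the NGFI-A reporter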
Target sequence (P24468 whole entry, looked up): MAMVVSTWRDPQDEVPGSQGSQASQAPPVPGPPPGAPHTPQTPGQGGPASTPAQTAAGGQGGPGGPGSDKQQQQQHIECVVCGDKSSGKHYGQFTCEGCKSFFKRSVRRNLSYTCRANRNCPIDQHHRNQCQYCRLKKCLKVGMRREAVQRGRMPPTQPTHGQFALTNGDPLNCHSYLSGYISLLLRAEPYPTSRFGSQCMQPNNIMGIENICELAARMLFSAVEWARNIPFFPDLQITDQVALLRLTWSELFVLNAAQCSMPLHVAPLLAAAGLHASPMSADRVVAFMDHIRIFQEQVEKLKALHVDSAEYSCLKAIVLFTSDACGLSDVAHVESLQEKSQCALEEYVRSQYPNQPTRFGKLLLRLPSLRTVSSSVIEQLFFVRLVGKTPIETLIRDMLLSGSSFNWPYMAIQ
SRC2 inh – inhibition of GAL4-SRC2 driven luciferase reporter, primary screen, SRC2 inhibitor project, cell-based, luminescence. Nuclear receptor coactivator 2 (Homo sapiens), Q15596. HEK293 GAL4-SRC2 luciferase reporter. inhibition, % at 9 µM. actives 0.17% (n = 370,000). AID 651957, 2012;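 active means inhibition above the mean inhibition of all tested compounds plus 3 SD, set per campaign, cut at about 52% in these data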
NR5A2 inv ag – LRH-1 (NR5A2) inverse agonists, primary screen, cell-based, luminescence, HEK293T, StAR-luciferase reporter | Nuclear receptor subfamily 5 group A member 2 (Homo sapiens), O00482 | LRH-1 transfected, 24 h | inhibition, % at 3.6 µM | actives 0.13% (n = 360,000) | AID 602396, 2012;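 active means inhibition above the mean inhibition of all tested compounds plus 3 SD, cut at about 73% in these data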
NCOA1 inh – SRC1 coactivator transcriptional activity inhibitors, primary screen, cell-based, luminescence | inhibition, % at 3.6 µM | Nuclear receptor coactivator 1 (Homo sapiens), Q15788 | HEK293 GAL4-SRC1 luciferase reporter | actives 0.12% (n = 360,000) | AID 588354, 2011;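 active means inhibition above the campaign mean plus 3 SD, with each screening campaign given its own cutoff, cut at about 60% in these data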
NCOA3 inh – SRC3 coactivator transcriptional activity inhibitors, primary screen, cell-based, luminescence; actives 0.17% (n = 360,000); inhibition, % at 3.6 µM; AID 588352, 2011; HEK293 GAL4-SRC3 luciferase reporter;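 active means inhibition above a per-campaign cutoff, the mean of all compounds plus 3 SD, cut at about 60% in these data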;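 further: higher means less SRC3-driven luciferase light from the GAL4 reporter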
Gli-Sufu antag – Gli-Sufu pathway antagonists, primary screen, luciferase luminescence, Sufu-KO-LIGHT cells, uHTS; Sufu-KO-LIGHT fibroblasts, Gli luciferase reporter luminescence; inhibition, % at 5 µM; actives 0.74% (n = 340,000);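 active means inhibition above about 55%, limit read from the data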
Gli antag conf – Gli-SUFU pathway antagonists, confirmation, single concentration, luciferase luminescence, Sufu-KO-LIGHT cells; shares compounds with Gli-Sufu antag; actives 40% (n = 2,500); Gli luciferase reporter; inhibition, % at 5 µM;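 active means mean inhibition at 5 µM reaching about 45%, limit read from the data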
SufuKO cytotox – cytotoxicity in Sufu-KO-LIGHT cells, confirmation, cytotoxicity control for Gli-SUFU antagonist project, cell-based, ATP luminescence, single concentration | actives 32% (n = 2,500) | shares compounds with Gli-Sufu antag | AID 651994, 2013 | cytotoxicity, % at 5 µM;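 active means mean cytotoxicity at 5 µM above about 25%, limit read from the data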;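 further: cells exposed to compound overnight for roughly 16 to 18 hours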
Wnt3a cs – Wnt3a reporter signal inhibition, confirmation, counter-screen for Gli-SUFU antagonist project, Wnt-LIGHT cells, luminescence, single concentration; actives 20% (n = 2,500); Wnt3a-driven luciferase reporter; shares compounds with Gli-Sufu antag; AID 651995, 2013; inhibition, % at 6.25 µM;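 active means mean inhibition above about 25%, limit read from the data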
Gal4-VP16 ctr – Gal4-VP16 luciferase reporter inhibitors, counter-screen for COUP-TFII antagonist project, cell-based, luminescence, HEK293; shares compounds with COUP-TFII inh; inhibition, % at 8.5 µM; actives 25% (n = 2,500); AID 687007, 2013; in the data active means inhibition above about 13%
COUP-TFII conf – NR2F2 transcriptional activity inhibitors, confirmation, cell-based, luciferase reporter, HEK293, triplicate. actives 45% (n = 2,500). shares compounds with COUP-TFII inh. inhibition, % at 8.5 µM. AID 687008, 2013. HEK293 NGFI-A luciferase reporter, luminescence;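 active means mean inhibition over three repeats above a set limit taken from the earlier primary screen, cut at about 38% in these data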
Numbers stand for hits; 0 = inactive; - = no result given; ! = a repeat was not active. Compounds with a hit are over-represented: about 1.3% of the library has one in this group of screens.

SMILES	COUP-TFII inh	SRC2 inh	NR5A2 inv ag	NCOA1 inh	NCOA3 inh	Gli-Sufu antag	Gli antag conf	SufuKO cytotox	Wnt3a cs	Gal4-VP16 ctr	COUP-TFII conf
Cc1ccc(C(=O)N2CCN(c3nc4ccccc4n3C)CC2)cc1	0	0	0	0	0	70	0	0	0	-	-
O=C(Nc1ccc2oc(-c3ccncc3)nc2c1)c1ccccc1	0	0	0	0	0	85	0	0	0	-	-
COc1cnn(-c2cccc(C)c2)c(=O)c1Cl	0	0	0	0	0	0	0	0	0	-	-
O=C(CCl)N(c1ccccc1)c1c[nH]c2ccccc12	0	0	0	0	0	0	-	-	-	-	-
Cc1nc2ncccn2c1-c1csc(Nc2ccc(O)cc2)n1	0	0	0	0	0	55.2	51.5	0	0	-	-
Cc1cc(C)n(C(C)CC(=O)Nc2ccc(-c3ccno3)cc2)n1 (stereo not drawn)	0	0	0	0	0	56	0	0	0	-	-
Cc1ccc(S(=O)(=O)N2CCc3ccccc3C2)cc1	0	0	0	0	0	0	-	-	-	-	-
COC(=O)C1CN(Cc2ccc(OC)cc2)CCS(=O)(=O)N1Cc1ccccc1 (stereo not drawn)	0	0	-	-	-	-	-	-	-	-	-
CN1CCC(=C2c3ccccc3CC(=O)c3sccc32)CC1	0	0	0	0	0	0	0	0	0	-	-
COc1ccc(Nc2sc(C(=O)c3ccc(Cl)cc3)c(N)c2C(=O)Nc2ccccc2OC)cc1	0	0	0	0	0	0	-	-	-	-	-
Cc1ccc(Cl)cc1S(=O)(=O)N1CCC(C(=O)NC2CCN(Cc3ccccc3)CC2)CC1	38	0	0	0	0	0	0	0	0	0	44
COc1ccc(NC(=O)C2CCN(S(=O)(=O)c3ccc(N4CCCC4=O)cc3)CC2)cc1OC	0	0	0	0	0	0	0	0	0	-	-
Cc1ccc(-n2ncc3c2CCCC3NC(=O)CCC2=NNC(=O)CC2)cc1C (stereo not drawn)	0	0	0	0	0	0	-	-	-	-	-
CCOC(=O)[C@@]12CN(C(=O)OC(C)(C)C)CC=C1N(Cc1ccc(OC)cc1)C(=O)[C@H]2CC(=O)N1CCSCC1	0	0	-	-	-	-	-	-	-	-	-
CN(Cc1ccccc1)C1=CC(=[N+]2CCCC2)CC(C)(C)C1	72	0	0	0	63	91	88	27	48	15	64
CCCCCCC[N+](CC)(CC)CCCCc1ccc(Cl)cc1	40.8	0	0	0	0	84.8	87.8	25.6	0	14.8	0
COc1cccc(Cn2c(NCc3ccco3)nc3c2c(=O)n(C)c(=O)n3C)c1	49	0	-	-	-	81	80	41	39	0	0
Cc1nn(Cc2noc(C(=O)NCC3CCCO3)n2)c(C)c1Br (stereo not drawn)	0	0	0	0	0	0	-	-	-	-	-
CCOC(=O)C1(CCCc2ccccc2)CCN(Cc2nccn2CC)CC1	0	0	0	0	0	0	0	0	0	-	-
Cc1ccc2c(c1)c(N=Nc1ccc([N+](=O)[O-])cc1)c(O)n2C	0	0	0	0	0	0	0	0	0	-	-
CCc1c(C)nc2ncnn2c1NCCc1ccc(OC)cc1	58	0	0	0	0	62	61	39	0	0	52
C[C@H]1CCCN1c1ccc2c(c1)O[C@@H]1CCN(C1)S2(=O)=O	0	0	-	-	-	-	-	-	-	-	-
CCOc1c(CNCCN2CCOCC2)cccc1OC	0	0	0	0	0	0	0	0	0	-	-
CCN(CC)S(=O)(=O)c1cccc(NC(=O)CNc2cccc(S(=O)(=O)N3CCCC3)c2)c1	64.3	0	0	0	0	73.3	74.8	37.6	0	0	64.9
CCN(CC)S(=O)(=O)c1ccc(Oc2ccc(S(=O)(=O)N(CC)CC)cc2)cc1	38.3	0	0	0	0	80.2	85.4	45.4	29.5	0	0
SMILES	COUP-TFII inh	SRC2 inh	NR5A2 inv ag	NCOA1 inh	NCOA3 inh	Gli-Sufu antag	Gli antag conf	SufuKO cytotox	Wnt3a cs	Gal4-VP16 ctr	COUP-TFII conf
CCOC(=O)c1cccc(NC(=O)CN(C)S(=O)(=O)c2ccc(Br)s2)c1	0	0	-	-	-	-	-	-	-	-	-
O=C(CCn1nnc2ccccc21)N1CCN(c2cccc(C(F)(F)F)c2)CC1	0	0	-	-	-	-	-	-	-	-	-
O=C(CN1CCC(Cc2ccccc2)CC1)NCCc1ccc(F)cc1	0	0	0	0	0	0	-	-	-	-	-
CCCCCCCCN1C(=O)N2Cc3ccc(C)cc3C2CS1(=O)=O (stereo not drawn)	0	0	-	-	-	-	-	-	-	-	-
CCC1=C(CC2NCCc3ccccc32)CC2c3cc(OC)c(OC)cc3CCN2C1 (stereo not drawn)	67.1	55.1	87.9	73.1	82.5	0	59.6	0	85.4	0	54.4
O=C(/C=C/c1cccc2ccccc12)c1ccncc1	40	0	0	0	0	0	47	37	0	0	0
S=C(NCCCN1CCOCC1)N1CCN(c2nc(-c3ccc(Cl)cc3)cs2)CC1	57.9	0	0	0	0	0	0	0	0	0	0
CCOc1ccc(-n2c(-c3ccccc3)c[n+]3c2CCC3)cc1	55.1	0	0	0	0	84.6	87.9	33.0	41.3	0	0
O=C(CSc1nnnn1C1CC2CCC1C2)Nc1ccnc2ccccc12 (stereo not drawn)	72	0	0	0	0	83	85	35	0	0	70
C=CCn1c(O)c(N=NC(=S)Nc2ccccc2F)c2cc(S(=O)(=O)N3CCOCC3)ccc21	48.6	0	0	0	0	63.7	56.0	29.2	0	0	0
N#Cc1cccc(NC(=O)OCCCN2CCC3(CCCCC3)C2=O)c1	0	0	-	-	-	-	-	-	-	-	-
Cc1cc(C)c(S(=O)(=O)NCc2ccncc2)c(C)c1	60.5	0	0	0	0	58.3	60.2	27.8	43.3	0	54.1
